# How the values were obtained:
# Assay in all cases: DAPPL (digital affinity profiling via proximity ligation, sequencing); 10 mM Tris-HCl pH 7.5, 50 mM NaCl, 1 mM DTT, 4% glycerol, room temperature, 30 min; GST-TFs on glutathione beads, 16-mer random dsDNA library, 0.1% formaldehyde crosslink after washing; high values mean tight binding
# Settings in all cases: protein: recombinant; tags: N-terminal GST; dsDNA, one strand shown
# FLI1 = molecular target: T1, FLI1 (Homo sapiens, UniProt Q01543 1-452)
# T1 sequence: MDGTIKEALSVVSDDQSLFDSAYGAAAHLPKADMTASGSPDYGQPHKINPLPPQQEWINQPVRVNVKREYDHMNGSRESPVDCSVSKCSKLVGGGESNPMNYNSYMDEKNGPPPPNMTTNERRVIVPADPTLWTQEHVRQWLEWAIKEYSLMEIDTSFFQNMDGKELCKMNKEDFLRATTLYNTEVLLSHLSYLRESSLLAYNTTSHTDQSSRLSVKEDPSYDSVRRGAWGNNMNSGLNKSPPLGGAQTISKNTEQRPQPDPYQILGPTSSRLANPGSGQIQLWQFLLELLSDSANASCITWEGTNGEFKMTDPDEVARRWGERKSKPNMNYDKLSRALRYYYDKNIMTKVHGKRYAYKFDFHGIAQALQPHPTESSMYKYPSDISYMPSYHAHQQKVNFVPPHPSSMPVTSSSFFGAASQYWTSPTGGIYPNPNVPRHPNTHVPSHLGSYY
# Method in brief: (§1)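 GST fusions of human transcription factors were expressed in yeast and captured with glutathione beads. Once given DNA barcodes and pooled alongside a tag-only sample, they were incubated for 30 min at room temperature with 200 nmole of a random double-stranded 16-mer DNA library in Tris/NaCl/DTT/glycerol buffer, then washed, crosslinked (0.1% formaldehyde), proximity-ligated, PCR-amplified and sequenced on an Illumina NextSeq500. The binding signal of each hexamer is its read frequency for a factor divided by its frequency for the tag-only sample.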
# ELK1 = molecular target: T2, ELK1 (Homo sapiens, UniProt P19419 1-428)
# T2 sequence: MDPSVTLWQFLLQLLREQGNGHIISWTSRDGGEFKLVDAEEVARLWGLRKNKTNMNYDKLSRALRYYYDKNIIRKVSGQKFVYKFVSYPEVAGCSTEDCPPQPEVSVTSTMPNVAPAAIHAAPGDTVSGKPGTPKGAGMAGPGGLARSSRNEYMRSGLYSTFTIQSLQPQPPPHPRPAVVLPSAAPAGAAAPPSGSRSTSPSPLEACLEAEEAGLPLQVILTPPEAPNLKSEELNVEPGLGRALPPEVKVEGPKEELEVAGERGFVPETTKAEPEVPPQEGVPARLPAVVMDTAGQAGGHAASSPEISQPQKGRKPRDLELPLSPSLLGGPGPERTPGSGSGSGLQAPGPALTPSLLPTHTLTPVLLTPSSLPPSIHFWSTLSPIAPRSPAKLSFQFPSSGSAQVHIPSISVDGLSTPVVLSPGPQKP
# Method in brief: as §1
# GABPA = molecular target: T3, GABPA (Homo sapiens, UniProt Q06546 1-454)
# T3 sequence: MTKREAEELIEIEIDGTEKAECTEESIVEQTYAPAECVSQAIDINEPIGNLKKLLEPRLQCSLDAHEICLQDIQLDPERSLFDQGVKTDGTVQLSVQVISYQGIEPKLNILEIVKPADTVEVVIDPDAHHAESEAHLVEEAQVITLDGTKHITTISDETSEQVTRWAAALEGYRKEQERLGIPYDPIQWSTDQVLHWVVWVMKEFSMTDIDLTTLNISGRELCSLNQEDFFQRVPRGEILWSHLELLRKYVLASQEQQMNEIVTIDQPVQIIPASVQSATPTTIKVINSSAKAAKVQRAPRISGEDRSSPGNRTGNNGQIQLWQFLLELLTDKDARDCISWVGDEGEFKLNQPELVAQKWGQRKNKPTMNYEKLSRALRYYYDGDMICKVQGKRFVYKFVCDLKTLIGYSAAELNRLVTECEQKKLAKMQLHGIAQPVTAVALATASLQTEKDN
# Method in brief: as §1
# ERG = molecular target: T4, ERG (Homo sapiens, UniProt P11308 1-479)
# T4 sequence: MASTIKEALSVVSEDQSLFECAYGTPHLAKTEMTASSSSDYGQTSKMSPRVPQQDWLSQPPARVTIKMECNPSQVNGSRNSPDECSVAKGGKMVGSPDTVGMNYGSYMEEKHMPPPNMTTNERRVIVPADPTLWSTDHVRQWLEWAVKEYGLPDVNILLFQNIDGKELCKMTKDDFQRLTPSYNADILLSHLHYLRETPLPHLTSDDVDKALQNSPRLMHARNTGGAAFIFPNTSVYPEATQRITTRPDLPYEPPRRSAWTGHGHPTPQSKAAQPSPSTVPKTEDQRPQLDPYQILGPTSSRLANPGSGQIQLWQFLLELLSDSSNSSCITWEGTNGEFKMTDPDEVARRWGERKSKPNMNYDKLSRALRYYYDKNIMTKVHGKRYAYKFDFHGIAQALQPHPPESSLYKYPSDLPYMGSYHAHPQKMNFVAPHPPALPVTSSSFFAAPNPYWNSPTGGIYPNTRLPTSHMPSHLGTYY
# Method in brief: as §1
# ELF1 = ELF1 (Homo sapiens, UniProt P32519 1-619)
# ELF1, sequence (P32519 whole entry): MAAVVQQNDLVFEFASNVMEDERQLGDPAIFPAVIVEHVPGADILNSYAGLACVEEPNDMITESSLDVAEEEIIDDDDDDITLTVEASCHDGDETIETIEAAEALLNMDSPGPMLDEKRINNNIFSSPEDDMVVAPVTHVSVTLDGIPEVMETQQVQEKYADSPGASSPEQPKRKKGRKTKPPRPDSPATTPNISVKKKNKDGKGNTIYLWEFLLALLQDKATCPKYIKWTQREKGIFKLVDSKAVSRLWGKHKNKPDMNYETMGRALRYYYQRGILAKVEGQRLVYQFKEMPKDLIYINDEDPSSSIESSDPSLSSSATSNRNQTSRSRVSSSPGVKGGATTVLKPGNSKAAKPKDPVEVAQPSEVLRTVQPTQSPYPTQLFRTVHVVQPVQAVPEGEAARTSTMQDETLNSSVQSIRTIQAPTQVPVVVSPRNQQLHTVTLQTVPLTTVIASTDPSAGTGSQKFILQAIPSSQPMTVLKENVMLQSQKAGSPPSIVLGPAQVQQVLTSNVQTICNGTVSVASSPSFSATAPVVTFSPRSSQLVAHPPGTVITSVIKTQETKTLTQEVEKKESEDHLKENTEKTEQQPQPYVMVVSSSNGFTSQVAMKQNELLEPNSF
# Method in brief: as §1
# SPI1 = SPI1 (Homo sapiens, UniProt P17947 1-270)
# Method in brief: as §1
# SPIB = SPIB (Homo sapiens, UniProt Q01892 1-262)
# SPIB, sequence (Q01892 whole entry): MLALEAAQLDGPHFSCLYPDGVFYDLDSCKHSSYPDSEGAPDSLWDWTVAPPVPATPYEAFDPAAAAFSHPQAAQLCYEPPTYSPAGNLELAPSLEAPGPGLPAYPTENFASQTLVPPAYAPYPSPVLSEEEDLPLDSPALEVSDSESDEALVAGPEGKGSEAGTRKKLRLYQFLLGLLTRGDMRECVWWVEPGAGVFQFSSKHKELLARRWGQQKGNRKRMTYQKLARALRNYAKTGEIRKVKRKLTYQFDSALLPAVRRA
# Method in brief: as §1
# ELK3 = molecular target: T5, ELK3 (Homo sapiens, UniProt P41970 1-407)
# T5 sequence: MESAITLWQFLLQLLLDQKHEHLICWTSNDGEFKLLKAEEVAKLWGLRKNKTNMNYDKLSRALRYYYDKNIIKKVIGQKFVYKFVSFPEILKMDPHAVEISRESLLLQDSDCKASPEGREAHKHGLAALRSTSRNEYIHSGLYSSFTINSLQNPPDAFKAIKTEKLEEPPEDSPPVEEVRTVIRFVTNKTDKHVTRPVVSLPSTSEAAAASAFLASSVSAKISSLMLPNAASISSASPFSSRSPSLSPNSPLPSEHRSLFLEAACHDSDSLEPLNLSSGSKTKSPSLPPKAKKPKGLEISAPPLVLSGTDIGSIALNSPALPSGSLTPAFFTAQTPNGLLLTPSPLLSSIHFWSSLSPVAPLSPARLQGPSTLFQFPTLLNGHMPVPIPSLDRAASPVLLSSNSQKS
# Method in brief: as §1
# ETV5 = ETV5 (Homo sapiens, UniProt P41161 1-510)
# ETV5, sequence (P41161 whole entry): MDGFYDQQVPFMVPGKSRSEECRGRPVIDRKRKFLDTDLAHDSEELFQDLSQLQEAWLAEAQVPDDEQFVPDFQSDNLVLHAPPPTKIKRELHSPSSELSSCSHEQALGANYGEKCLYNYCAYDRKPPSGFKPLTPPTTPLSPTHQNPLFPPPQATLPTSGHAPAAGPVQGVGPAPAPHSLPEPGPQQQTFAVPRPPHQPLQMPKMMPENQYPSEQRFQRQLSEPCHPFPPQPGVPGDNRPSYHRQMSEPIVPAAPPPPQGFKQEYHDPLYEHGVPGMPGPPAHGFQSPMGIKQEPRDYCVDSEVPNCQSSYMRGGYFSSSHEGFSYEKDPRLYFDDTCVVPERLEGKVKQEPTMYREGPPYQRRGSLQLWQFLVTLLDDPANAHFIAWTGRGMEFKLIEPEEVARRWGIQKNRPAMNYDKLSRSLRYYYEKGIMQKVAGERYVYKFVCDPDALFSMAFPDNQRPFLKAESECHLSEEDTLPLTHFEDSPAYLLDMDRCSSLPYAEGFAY
# Method in brief: as §1
# SPIC = molecular target: T6, SPIC (Homo sapiens, UniProt Q8N5J4 1-248)
# T6 sequence: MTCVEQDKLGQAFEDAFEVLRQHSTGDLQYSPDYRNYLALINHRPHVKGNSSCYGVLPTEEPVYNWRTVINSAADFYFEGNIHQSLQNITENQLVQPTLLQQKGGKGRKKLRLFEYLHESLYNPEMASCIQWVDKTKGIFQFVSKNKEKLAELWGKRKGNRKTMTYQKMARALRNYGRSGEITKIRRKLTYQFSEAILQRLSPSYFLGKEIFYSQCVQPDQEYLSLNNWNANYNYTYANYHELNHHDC
# Method in brief: as §1
# ETV3L = molecular target: T7, ETV3L (Homo sapiens, UniProt Q6ZN32 1-361)
# T7 sequence: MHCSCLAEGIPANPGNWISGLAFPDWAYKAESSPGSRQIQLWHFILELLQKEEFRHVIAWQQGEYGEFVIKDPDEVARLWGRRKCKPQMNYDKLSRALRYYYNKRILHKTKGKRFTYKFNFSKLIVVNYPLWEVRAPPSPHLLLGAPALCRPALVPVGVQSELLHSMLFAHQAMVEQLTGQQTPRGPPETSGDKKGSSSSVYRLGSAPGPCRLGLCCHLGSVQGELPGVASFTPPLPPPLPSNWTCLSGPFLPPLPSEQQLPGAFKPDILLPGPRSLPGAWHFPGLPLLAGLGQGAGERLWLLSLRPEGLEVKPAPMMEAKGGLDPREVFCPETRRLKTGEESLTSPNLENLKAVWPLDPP
# Method in brief: as §1
# ETS2 = molecular target: T8, ETS2 (Homo sapiens, UniProt P15036 1-469)
# T8 sequence: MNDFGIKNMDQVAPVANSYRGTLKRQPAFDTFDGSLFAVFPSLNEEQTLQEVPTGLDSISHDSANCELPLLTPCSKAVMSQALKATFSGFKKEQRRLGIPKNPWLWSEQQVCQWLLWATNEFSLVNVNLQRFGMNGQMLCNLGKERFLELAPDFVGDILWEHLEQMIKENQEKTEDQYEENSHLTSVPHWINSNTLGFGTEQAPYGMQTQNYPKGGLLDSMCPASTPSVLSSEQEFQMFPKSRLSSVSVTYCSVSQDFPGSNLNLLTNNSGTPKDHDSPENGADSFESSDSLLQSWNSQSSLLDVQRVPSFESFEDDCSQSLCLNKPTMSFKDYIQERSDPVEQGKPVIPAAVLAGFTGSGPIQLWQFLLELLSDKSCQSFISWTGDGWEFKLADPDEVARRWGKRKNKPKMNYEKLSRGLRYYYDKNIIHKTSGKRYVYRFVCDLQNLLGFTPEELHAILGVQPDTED
# Method in brief: as §1
# ELF5 = molecular target: T9, ELF5 (Homo sapiens, UniProt Q9UKW6-2 1-255)
# T9 sequence: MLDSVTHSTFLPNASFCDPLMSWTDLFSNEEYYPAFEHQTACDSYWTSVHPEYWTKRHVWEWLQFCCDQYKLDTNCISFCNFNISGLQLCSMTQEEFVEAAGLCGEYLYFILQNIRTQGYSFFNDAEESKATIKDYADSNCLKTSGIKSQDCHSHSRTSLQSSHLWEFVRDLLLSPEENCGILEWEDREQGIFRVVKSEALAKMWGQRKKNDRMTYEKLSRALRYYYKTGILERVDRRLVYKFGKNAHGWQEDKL
# Method in brief: as §1
# ETV3 = molecular target: T10, ETV3 (Homo sapiens, UniProt P41162-2 1-143)
# T10 sequence: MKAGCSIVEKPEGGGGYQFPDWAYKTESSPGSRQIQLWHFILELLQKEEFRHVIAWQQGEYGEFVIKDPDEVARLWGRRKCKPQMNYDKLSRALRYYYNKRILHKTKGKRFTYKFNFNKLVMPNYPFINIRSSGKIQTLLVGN
# Method in brief: as §1
# ETV6 = ETV6 (Homo sapiens, UniProt P41212 1-452)
# ETV6, sequence (P41212 whole entry): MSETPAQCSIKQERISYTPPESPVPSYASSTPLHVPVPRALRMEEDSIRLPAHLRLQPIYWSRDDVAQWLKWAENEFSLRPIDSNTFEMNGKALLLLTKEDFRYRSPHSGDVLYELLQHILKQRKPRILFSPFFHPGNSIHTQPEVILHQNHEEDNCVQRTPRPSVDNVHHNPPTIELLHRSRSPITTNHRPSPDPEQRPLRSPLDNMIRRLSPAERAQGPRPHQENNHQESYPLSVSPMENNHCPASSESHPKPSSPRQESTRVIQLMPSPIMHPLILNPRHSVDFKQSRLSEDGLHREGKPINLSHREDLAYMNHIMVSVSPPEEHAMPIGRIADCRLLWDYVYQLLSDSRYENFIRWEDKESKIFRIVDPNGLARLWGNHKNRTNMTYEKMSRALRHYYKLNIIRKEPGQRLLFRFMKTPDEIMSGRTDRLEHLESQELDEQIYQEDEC
# Method in brief: as §1
sequence,measurement,setting,value
ATGGCG,binding signal,FLI1,"1 fold enrichment (6-mer frequency, TF over GST control)"
same,binding signal,ELK1,"1.05 fold enrichment (6-mer frequency, TF over GST control)"
same,binding signal,GABPA,"1.04 fold enrichment (6-mer frequency, TF over GST control)"
same,binding signal,ERG,"1.02 fold enrichment (6-mer frequency, TF over GST control)"
same,binding signal,ELF1,"1.06 fold enrichment (6-mer frequency, TF over GST control)"
same,binding signal,SPI1,"1.03 fold enrichment (6-mer frequency, TF over GST control)"
same,binding signal,SPIB,"1.01 fold enrichment (6-mer frequency, TF over GST control)"
same,binding signal,ELK3,"1.01 fold enrichment (6-mer frequency, TF over GST control)"
same,binding signal,ETV5,"1.02 fold enrichment (6-mer frequency, TF over GST control)"
same,binding signal,SPIC,"1.16 fold enrichment (6-mer frequency, TF over GST control)"
same,binding signal,ETV3L,"1.03 fold enrichment (6-mer frequency, TF over GST control)"
same,binding signal,ETS2,"1.11 fold enrichment (6-mer frequency, TF over GST control)"
same,binding signal,ELF5,"1.01 fold enrichment (6-mer frequency, TF over GST control)"
same,binding signal,ETV3,"1.09 fold enrichment (6-mer frequency, TF over GST control)"
same,binding signal,ETV6,"1.05 fold enrichment (6-mer frequency, TF over GST control)"
